The values below come from PubChem BioAssay.

Calls of active or inactive are those of the source.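 Rule for the calls, unless noted: active = visual image review flags a hit and inhibition of aggregation exceeds 20%; inconclusive = visual hit but inhibition at or below 20%; inactive = no hit on visual image review.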

Usually inhibition stands for the change of the read-out against control, counted positive when it falls.

The nature of one test: reduction of polyQ htt aggregates in cells – imaging, exon1htt(103Q)mCFP cells, high-content imaging, primary screen (AID 483).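 For nuclei count: percent of the per-plate median nuclei count of sample wells.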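 Note: compound exposure lasted 3 days before fixation.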 The conditions noted are these: exon1htt(103Q)mCFP cell line, aggregate imaging, at 2 µM; inhibition of aggregation: stronger effect = higher value; nuclei count: measured here: cell count, toxicity.
`O=C(CCn1c(=O)c2ccccc2n(CC(=O)NCCC2=CCCCC2)c1=O)NCc1ccco1`: the nuclei count was determined as 102% and the inhibition of aggregation is 25.7% (inactive).
On to `CCOC(=O)N1CCC(n2c(SCC(=O)NCc3ccco3)nc3ccsc3c2=O)CC1`, for which the nuclei count came out at 97.8% and the inhibition of aggregation is 2.8% (inactive).
Turning to `CCOC(=O)N1CCC(NC(=O)c2ccc3c(c2)N(CC)CCS3)CC1`, the nuclei count amounted to 70.3% and the inhibition of aggregation is -22.2% (inactive).
As to `CC(=O)NC1(C(F)(F)F)NC(=O)N(CC(C)C)C1=O` (stereo not given), the nuclei count amounted to 97.6% and the inhibition of aggregation is -8.3% (inactive).
For `COc1ccc(CCn2c(-c3ccco3)nc3ccccc3c2=O)cc1OC` the same measures were 107% and 2.8% (inactive).
`CCCC(=O)Nc1cc(-c2nnc(OC)c3ccccc23)ccc1N1CCOCC1`: the nuclei count came to 105% and the inhibition of aggregation is -2% (inactive).
For the compound `O=c1oc2ccccc2c(O)c1CN1CCCCC1`, the inhibition of aggregation was 4.9% (inactive) and the nuclei count came out at 48.1%.
Take `Nc1nc(N2CCN(C/C=C/c3ccccc3)CC2)nc2ccccc12`: the inhibition of aggregation is 2% (inactive) and the nuclei count was 69.5%.
Take `Cc1ccc(-c2cn3cccnc3n2)cc1NC(=O)c1ccc(Br)o1`: the inhibition of aggregation is 30.5% (inactive) and the nuclei count is 66.8%.
As to `O=c1[nH]c(Nc2ccccc2)cc2ccccc12`, the inhibition of aggregation was -7.1% (inactive) and the nuclei count was found to be 101%.
As for `Fc1ccc(-c2nnc(CN3CCN(c4ncc(C(F)(F)F)cc4Cl)CC3)o2)cc1`, the inhibition of aggregation was 8.2% (inactive) and the nuclei count worked out at 111%.
For `COc1cc(N=c2ssnc2Cl)cc(OC)c1` the same measures were 0.8% (inactive) and 74.7%.
Regarding `COc1ccc(-c2c(=O)n(OCc3ccccn3)c3ccccc3[n+]2[O-])cc1OC`, the nuclei count is 104% and the inhibition of aggregation is -10.4% (inactive).
For `Cc1sc2nc(SCC(=O)N3CCN(CCO)CC3)n(-c3ccccc3)c(=O)c2c1C` the same measures were 111% and -7.3% (inactive).
As for `CC(=O)Nc1cccc(NC(=O)C2CCCN2C(=O)Nc2ccc(C)cc2)c1` (stereo not given), the nuclei count was determined as 89.4% and the inhibition of aggregation was 0.5% (inactive).
On to `Cc1ccc(C)n1-n1c(C)nc2sc(-c3ccccc3)cc2c1=O`, for which the nuclei count stood at 85.3% and the inhibition of aggregation was -8.2% (inactive).
With `O=C1c2ccccc2-c2ccc(C(=O)N3CCOCC3)cc21`, the nuclei count is 81.1% and the inhibition of aggregation was -6.2% (inactive).
Take `O=C1NC(c2ccccc2)(C(F)(F)F)SC2=CCCCCN12` (stereo not given): the nuclei count stood at 98.6% and the inhibition of aggregation is 2% (inactive).
For `CC1CCCCN1CCNC(=O)C1CCN(S(=O)(=O)c2cccc3cccnc23)CC1` (stereo not given), the nuclei count stood at 72.5% and the inhibition of aggregation was 5.9% (inactive).
`Cc1ccc(-c2nnc3c4ccccc4c(C)nn23)cc1S(=O)(=O)N1CCN(C)CC1`: the nuclei count was found to be 96.2% and the inhibition of aggregation was 3.8% (inactive).
Take `O=S(=O)(c1ccc2c(c1)OCCO2)N1CCC(n2nnc3cc(F)ccc32)CC1`: the inhibition of aggregation was 1.5% (inactive) and the nuclei count was 78%.
Regarding `O=C(c1ccco1)N1CCN(S(=O)(=O)c2ccc(C3CCCCC3)cc2)CC1`, the inhibition of aggregation is -1.8% (inactive) and the nuclei count stood at 102%.
For the compound `CC(=O)c1ccc(NC(=O)CSc2nnc(-c3ccoc3C)n2Cc2ccccc2)cc1`, the nuclei count is 98.2% and the inhibition of aggregation is 5.2% (inactive).
In the case of `Cc1cc(NC(=O)CSc2nnc(COc3cccc(C)c3C)n2Cc2ccco2)no1`, the nuclei count was found to be 93% and the inhibition of aggregation is 7.4% (inactive).
With `COc1cccc(NC(=O)C2CCN(c3ncccn3)CC2)c1`, the nuclei count turned out to be 94.4% and the inhibition of aggregation is -8.1% (inactive).
As to `CC1(C)CN=C(N2CCN(c3ncnc4sc5c(c34)CCCC5)CC2)S1`, the nuclei count came out at 80.5% and the inhibition of aggregation is -0.4% (inactive).
For `CCOCCn1c(CN2CCN(c3cccc(Cl)c3)CC2)nc2c1c(=O)n(C)c(=O)n2C` the same measures were 104% and -5.1% (inactive).
For `Clc1ccc(OCCCn2cncn2)cc1Cl` the same measures were 99.2% and 21.2% (inactive).
Consider `CN(CC(=O)Nc1ccc(F)c(Cl)c1)S(=O)(=O)c1cccc2nsnc12`, for which the nuclei count is 64.7% and the inhibition of aggregation was 5.8% (inactive).
`O=C(NCc1nc2ccccc2[nH]1)c1ccco1`: the inhibition of aggregation was 1.3% (inactive) and the nuclei count worked out at 113%.
In the case of `O=C(Cc1cccs1)Nc1ccccc1NC(=O)Cc1cccs1`, the nuclei count was found to be 82.6% and the inhibition of aggregation was 16.2% (inactive).
For `COc1ccc(-c2nnc(SCC(=O)N3CCCCC3)o2)cc1OC`, the inhibition of aggregation is 5.7% (inactive) and the nuclei count was 120%.
As for `CCOC(=O)c1cc2c(=O)n3ccccc3nc2n(CCCOC)c1=NC(=O)C(C)(C)C`, the nuclei count was 86.8% and the inhibition of aggregation was 39.3% (active).
In the case of `Cc1onc(-c2ccccc2Cl)c1C(=O)Nc1cnn(Cc2ccccc2)c1`, the inhibition of aggregation is -4% (inactive) and the nuclei count is 121%.
For `CC1Cc2ccccc2N1C(=O)c1cccnc1` (stereo not given) the same measures were -30.3% (inactive) and 106%.
In the case of `CS(=O)(=O)Nc1ccccc1C(=O)O`, the nuclei count is 113% and the inhibition of aggregation was -4.3% (inactive).
Regarding `O=C1CN(C(=O)COC(=O)C23CC4CC(CC(O)(C4)C2)C3)c2ccccc2N1`, the inhibition of aggregation was 8% (inactive) and the nuclei count came out at 106%.
With `O=C(Nc1ccc(F)cc1)NC1CCN(Cc2nnnn2Cc2ccco2)CC1`, the nuclei count was 94.3% and the inhibition of aggregation was -19.5% (inactive).
As for `CCC(=O)c1ccc(OC(=O)c2ccc(Br)o2)cc1`, the nuclei count worked out at 99.8% and the inhibition of aggregation was -19.7% (inactive).
As for `Cc1ccc(NC(=O)CCC(=O)OCC(F)(F)C(F)F)cc1`, the nuclei count stood at 69.2% and the inhibition of aggregation is 2% (inactive).

A further test can be described thus: endothelial E-selectin expression blockers – imaging, HUVEC, immunofluorescence, MLSMR starter and 10KST1 sets, primary screen (AID 487;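 active = visually confirmed hit in the image check and inhibition above 20%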;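 for inhibition: signal is fraction of cell area covered by stained E-selectin grains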;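 for nuclei count: 100% = median nuclei count of all wells on the same plate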). The conditions noted are these: HUVEC TNFalpha-induced E-selectin immunofluorescence imaging, at 2 µM; inhibition: stronger effect = higher value; nuclei count: measured here: cell number, toxicity.
For the compound `O=C(CCn1c(=O)c2ccccc2n(CC(=O)NCCC2=CCCCC2)c1=O)NCc1ccco1`, the inhibition was -9.8% (inactive) and the nuclei count worked out at 82%.
Regarding `CCOC(=O)N1CCC(n2c(SCC(=O)NCc3ccco3)nc3ccsc3c2=O)CC1`, the inhibition is -97.7% (inactive) and the nuclei count came out at 118%.
On to `CCOC(=O)N1CCC(NC(=O)c2ccc3c(c2)N(CC)CCS3)CC1`, for which the inhibition is -62.7% (inactive) and the nuclei count stood at 114%.
For the compound `CC(=O)NC1(C(F)(F)F)NC(=O)N(CC(C)C)C1=O` (stereo not given), the inhibition is -30.2% (inactive) and the nuclei count came out at 101%.
For `COc1ccc(CCn2c(-c3ccco3)nc3ccccc3c2=O)cc1OC` the same measures were -99.5% (inactive) and 120%.
For `CCCC(=O)Nc1cc(-c2nnc(OC)c3ccccc23)ccc1N1CCOCC1`, the inhibition is -14.8% (inactive) and the nuclei count was determined as 112%.
Consider `O=c1oc2ccccc2c(O)c1CN1CCCCC1`, for which the nuclei count stood at 117% and the inhibition is -83.3% (inactive).
Turning to `Nc1nc(N2CCN(C/C=C/c3ccccc3)CC2)nc2ccccc12`, the nuclei count came to 139% and the inhibition is -58.8% (inactive).
For `Cc1ccc(-c2cn3cccnc3n2)cc1NC(=O)c1ccc(Br)o1` the same measures were 103% and -274% (inactive).
For `O=c1[nH]c(Nc2ccccc2)cc2ccccc12` the same measures were 96.7% and -33.7% (inactive).
Consider `Fc1ccc(-c2nnc(CN3CCN(c4ncc(C(F)(F)F)cc4Cl)CC3)o2)cc1`, for which the nuclei count amounted to 124% and the inhibition is -9.8% (inactive).
For `COc1cc(N=c2ssnc2Cl)cc(OC)c1` the same measures were 82.2% and 4.2% (inactive).
In the case of `COc1ccc(-c2c(=O)n(OCc3ccccn3)c3ccccc3[n+]2[O-])cc1OC`, the inhibition is -22.9% (inactive) and the nuclei count came to 110%.
In the case of `Cc1sc2nc(SCC(=O)N3CCN(CCO)CC3)n(-c3ccccc3)c(=O)c2c1C`, the inhibition is -55% (inactive) and the nuclei count stood at 121%.
Consider `CC(=O)Nc1cccc(NC(=O)C2CCCN2C(=O)Nc2ccc(C)cc2)c1` (stereo not given), for which the inhibition was -3.5% (inactive) and the nuclei count was 111%.
Turning to `Cc1ccc(C)n1-n1c(C)nc2sc(-c3ccccc3)cc2c1=O`, the nuclei count amounted to 109% and the inhibition was -143% (inactive).
Consider `O=C1c2ccccc2-c2ccc(C(=O)N3CCOCC3)cc21`, for which the nuclei count came out at 101% and the inhibition is -103% (inactive).
Turning to `O=C1NC(c2ccccc2)(C(F)(F)F)SC2=CCCCCN12` (stereo not given), the nuclei count was 111% and the inhibition was -14% (inactive).
In the case of `CC1CCCCN1CCNC(=O)C1CCN(S(=O)(=O)c2cccc3cccnc23)CC1` (stereo not given), the inhibition was -54.5% (inactive) and the nuclei count worked out at 105%.
Regarding `Cc1ccc(-c2nnc3c4ccccc4c(C)nn23)cc1S(=O)(=O)N1CCN(C)CC1`, the nuclei count is 81.2% and the inhibition was 11.3% (inactive).
For the compound `O=S(=O)(c1ccc2c(c1)OCCO2)N1CCC(n2nnc3cc(F)ccc32)CC1`, the nuclei count came out at 103% and the inhibition was -24.6% (inactive).
As to `O=C(c1ccco1)N1CCN(S(=O)(=O)c2ccc(C3CCCCC3)cc2)CC1`, the nuclei count is 109% and the inhibition is -44.9% (inactive).
Take `CC(=O)c1ccc(NC(=O)CSc2nnc(-c3ccoc3C)n2Cc2ccccc2)cc1`: the inhibition is -35.8% (inactive) and the nuclei count came to 99.5%.
Turning to `Cc1cc(NC(=O)CSc2nnc(COc3cccc(C)c3C)n2Cc2ccco2)no1`, the nuclei count stood at 101% and the inhibition is -60.4% (inactive).
For `COc1cccc(NC(=O)C2CCN(c3ncccn3)CC2)c1`, the inhibition is -62.3% (inactive) and the nuclei count came to 129%.
With `CC1(C)CN=C(N2CCN(c3ncnc4sc5c(c34)CCCC5)CC2)S1`, the nuclei count is 113% and the inhibition was -28.7% (inactive).
In the case of `CCOCCn1c(CN2CCN(c3cccc(Cl)c3)CC2)nc2c1c(=O)n(C)c(=O)n2C`, the nuclei count came to 103% and the inhibition is -20% (inactive).
On to `Clc1ccc(OCCCn2cncn2)cc1Cl`, for which the nuclei count was 94.7% and the inhibition was 7.8% (inactive).
In the case of `CN(CC(=O)Nc1ccc(F)c(Cl)c1)S(=O)(=O)c1cccc2nsnc12`, the nuclei count is 108% and the inhibition was -18.3% (inactive).
Turning to `O=C(NCc1nc2ccccc2[nH]1)c1ccco1`, the inhibition is -228% (inactive) and the nuclei count is 140%.
`O=C(Cc1cccs1)Nc1ccccc1NC(=O)Cc1cccs1`: the nuclei count is 88.2% and the inhibition is 7.1% (inactive).
For `COc1ccc(-c2nnc(SCC(=O)N3CCCCC3)o2)cc1OC` the same measures were 123% and -85.6% (inactive).
Consider `CCOC(=O)c1cc2c(=O)n3ccccc3nc2n(CCCOC)c1=NC(=O)C(C)(C)C`, for which the inhibition is -203% (inactive) and the nuclei count was found to be 95.3%.
For `Cc1onc(-c2ccccc2Cl)c1C(=O)Nc1cnn(Cc2ccccc2)c1` the same measures were 15.1% (inactive) and 120%.
For the compound `CC1Cc2ccccc2N1C(=O)c1cccnc1` (stereo not given), the inhibition is -64.3% (inactive) and the nuclei count was found to be 103%.
Regarding `CS(=O)(=O)Nc1ccccc1C(=O)O`, the inhibition was -81.2% (inactive) and the nuclei count came to 121%.
Take `O=C1CN(C(=O)COC(=O)C23CC4CC(CC(O)(C4)C2)C3)c2ccccc2N1`: the nuclei count amounted to 102% and the inhibition is -44.5% (inactive).
For `O=C(Nc1ccc(F)cc1)NC1CCN(Cc2nnnn2Cc2ccco2)CC1`, the nuclei count was 113% and the inhibition is -2.9% (inactive).
On to `CCC(=O)c1ccc(OC(=O)c2ccc(Br)o2)cc1`, for which the nuclei count amounted to 112% and the inhibition was -84.3% (inactive).
On to `Cc1ccc(NC(=O)CCC(=O)OCC(F)(F)C(F)F)cc1`, for which the inhibition was -2.3% (inactive) and the nuclei count stood at 91.8%.
